Compounds with a hit are over-represented: about 3.4% of the library has one in this group of screens.
GPR151 activ – activates the human receptor GPR151. AID 1508602. PathHunter beta-arrestin GPR151 cells, luminescence. Q8TDV0. 1% of 650,000 active. activation, % at 11.2 µM; in the data active = activation above about 4.9%
MITF primary – inhibitors of human MITF. AlphaScreen MITF homodimerization, bead proximity signal. inhibition, % at 2.6 µM. 0.91% of 650,000 active. AID 1259374; in the data active = inhibition above about 50%
FBW7 activator – human FBW7 E3 ligase activation, primary screen. AlphaScreen FBW7–phospho-cyclin E peptide binding, activator screen. 0.13% of 650,000 active. normalized activity (activation), % at 26.1 µM. Q969H0. AID 1259310; in the data active = normalized activity above about 1.9%;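 note: purified mutant Fbw7 with reduced substrate affinity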
Target sequence (Q969H0 whole entry, looked up): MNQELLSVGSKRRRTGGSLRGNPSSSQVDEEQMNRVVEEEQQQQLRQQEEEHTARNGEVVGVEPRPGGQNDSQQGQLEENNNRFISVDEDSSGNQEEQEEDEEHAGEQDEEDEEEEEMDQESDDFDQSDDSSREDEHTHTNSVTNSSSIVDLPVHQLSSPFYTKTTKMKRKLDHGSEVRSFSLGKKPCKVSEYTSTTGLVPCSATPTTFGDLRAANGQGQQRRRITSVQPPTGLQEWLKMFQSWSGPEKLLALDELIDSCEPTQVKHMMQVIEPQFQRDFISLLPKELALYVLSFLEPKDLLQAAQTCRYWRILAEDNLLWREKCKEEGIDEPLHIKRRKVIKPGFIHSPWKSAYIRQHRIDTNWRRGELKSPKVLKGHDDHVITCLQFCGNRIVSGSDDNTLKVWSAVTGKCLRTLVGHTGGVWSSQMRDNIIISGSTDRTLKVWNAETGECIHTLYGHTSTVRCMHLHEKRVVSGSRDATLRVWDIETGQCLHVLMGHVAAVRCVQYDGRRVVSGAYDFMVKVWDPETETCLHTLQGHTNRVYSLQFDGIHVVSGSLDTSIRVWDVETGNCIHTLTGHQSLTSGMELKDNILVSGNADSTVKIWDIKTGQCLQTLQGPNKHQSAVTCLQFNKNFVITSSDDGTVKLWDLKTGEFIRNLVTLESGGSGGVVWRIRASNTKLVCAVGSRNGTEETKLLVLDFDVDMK
TEAD-YAP inh – TEAD-YAP interaction inhibition. AID 1259422. 1.4% of 640,000 active. inhibition, % at 9.12 µM. HEK-TIYL cells, TEAD-Gal4/YAP UAS-luciferase luminescence; in the data active = inhibition above about 32%
Of the large screens only hits and unclear results are named; the others gave an inactive call.

COc1ccc(-c2nnc(SCC(=O)Nc3ccc(N)cc3)n2-c2ccccc2)cc1	FBW7 activator 6.5
Clc1ccc2nc(-c3ccc4c(c3)OCO4)cn2c1	TEAD-YAP inh 73
CC(C)(C)c1ccc(C(=O)Nc2cccc3c(=O)[nH][nH]c(=O)c23)cc1	TEAD-YAP inh 76
Cc1nnc(SCC(=O)Nc2ccc(Cl)c(Cl)c2)s1	none
CCCNc1nc(-c2ccc(OC)cc2)nc2c1ncn2-c1ccccc1	none
Cc1ccc2nc(N(CCCN(C)C)C(=O)c3ccc(C)c(C)c3)sc2c1	none
COc1ccc(-c2nnc3n2N=C(c2ccc(F)cc2)CS3)cc1	none
Fc1cccc(Oc2ncnc3c2cnn3-c2cccc(Cl)c2)c1	none
CCC(=O)N1CCc2cc(S(=O)(=O)CCC(=O)Nc3cccc(OC)c3)ccc21	none
Cc1cnc(Nc2cnccn2)nc1NCc1cccc(C(F)(F)F)c1	TEAD-YAP inh 46
CCN(CC)c1ccc(/C=N/NC(=O)c2cc(C)oc2C)c(O)c1	TEAD-YAP inh 53
CCN1/C(=C/c2ccc3ccccc3[n+]2CC)Sc2ccc(Br)cc21	TEAD-YAP inh 71.3
COc1cc(/C=N/NC(=O)COc2ccc(C)cc2C)ccc1O	FBW7 activator 1.9
CCc1cccc2c1N=C/C2=C\c1c(O)n(Cc2ccco2)c(=O)[nH]c1=O	MITF primary 58
c1ccc(-c2cnn3c(NCc4cccs4)ccnc23)cc1	none
O=C(CN1CCCc2ccccc21)N/N=C/c1ccco1	TEAD-YAP inh 68
Cn1nccc1Nc1ncc(C(=O)NCc2cccc(C(F)(F)F)c2)s1	none
COC(=O)C1C(=O)C2=C(CC1C)NC(=O)CC2c1cc(OC)c(O)c([N+](=O)[O-])c1 (stereo not given)	none
COc1ccccc1N1C(=S)NC2c3cc(C)ccc3OC1(C)C2C(=O)N(C)C (stereo not given)	none
Cc1cc2c(NC3CCCN(C(=O)C(O)c4ccc(Cl)cc4)C3)cccc2nn1 (stereo not given)	MITF primary 56
NC(=O)c1ccc(-c2nc(N)c3ncn(-c4ccsc4)c3n2)cc1	TEAD-YAP inh 58
CCOC(=O)c1c(NC(=O)c2nc(S(C)(=O)=O)ncc2Cl)sc2c1CCCC2	none
O=C(N/N=C/c1ccc(O)c2ncccc12)c1ccco1	MITF primary 104
COc1ccc(N=N/C(C(C)=O)=C(\O)c2ccccc2)cc1	none
CCS(=O)(=O)N1CCC(C(=O)NCCCOC(C)C)CC1	none
COc1ccc(-c2cnnc(N[C@H]3CCCCNC3=O)n2)cc1	none
C[n+]1ccccc1/C=C/C1=C(c2ccccc2)Oc2ccccc2O1	TEAD-YAP inh 83
CCc1ccc(-c2cn3ccccc3n2)cc1	TEAD-YAP inh 69.5
O=[N+]([O-])c1c(NCCc2ccccc2)ccc2nonc12	none
Cc1cc(S(=O)(=O)NCc2ccncc2)c(C)c(C)c1C	TEAD-YAP inh 43
Cc1ccc(NC(=O)N2CCCCC2C)cc1 (stereo not given)	none
CCN1/C(=C/C=C/c2oc3ccc4ccccc4c3[n+]2CC)Oc2ccc3ccccc3c21	TEAD-YAP inh 78
COc1cccc(/C=N/NC(=O)c2nnn(-c3nonc3N)c2-c2ccccc2)c1O	none
Cc1ccccc1N=c1oc2ccccc2cc1-c1nc2ccccc2[nH]1	TEAD-YAP inh 42.7
C/C=C/C(=O)N1c2ccc(OC)cc2C(C)=CC1(C)C	none
Cn1nc(CC(=O)Nc2ccc(F)c(Cl)c2)c2ccccc2c1=O	FBW7 activator 1.9
CCCn1c(=NC(=O)c2cccc(F)c2)c(C(=O)OCC)cc2c(=O)n3ccccc3nc21	none
CC(C)NC(=O)c1cnc(N2CCN(c3ccccn3)CC2)c2ccccc12	none
O=C(Nc1nc(-c2cccs2)cs1)c1ccncc1	TEAD-YAP inh 35
O=C(N/N=C\c1ccc(O)cc1O)c1cnccn1	MITF primary 79.1
Cc1ccc(CS(=O)(=O)c2ccccc2)cc1	none
CCCCNS(=O)(=O)c1ccc(SC)cc1	none
Cn1c(SCC(=O)Nc2ccc(F)c(F)c2)nnc1-c1ccccn1	none
CCOC(=O)c1ccc(CS(=O)(=O)c2ccc(Cl)cc2)o1	none
c1ccc(CSc2nn3cnnc3s2)cc1	TEAD-YAP inh 58.1
CC(C)(C)c1ccc(C(=O)N2CCCCCC2=O)cc1	TEAD-YAP inh 55.2
C/C(=N\NC(=O)c1cc(-c2ccncc2)nc2ccccc12)c1ccc(C#N)cc1	TEAD-YAP inh 42
COc1cc(NC(=O)c2ccccc2F)c(C(=O)O)cc1OC	none
c1ccc(-n2cnc3c(NCCN4CCOCC4)nc(Nc4ccccn4)nc32)cc1	TEAD-YAP inh 35
COc1cccc(-c2cc3ccc(OC(C)=O)cc3oc2=O)c1	TEAD-YAP inh 58
Cc1cc(N2CCCC2)nc(Nc2ccc(NS(=O)(=O)c3ccc(F)cc3)cc2)n1	TEAD-YAP inh 57
CC(=O)c1c(C)[nH]c(C(=O)OCC(=O)Nc2ccc(Cl)cc2)c1C	none
COc1cc(CNc2ccc(N(C)C)cc2)ccc1OCC(=O)NC(C)(C)C	TEAD-YAP inh 36.8
CNC(=O)c1ccccc1Nc1cc(Nc2ccc(N3CCC(N(C)C)C3)cc2OC)ncc1C#N (stereo not given)	TEAD-YAP inh 44.1
CCOC(=O)CCCCC(=O)c1[nH]c(=O)[nH]c1CNc1ccc(Br)cc1	none
COc1ccc(/C=C2\C=C(c3ccccc3)N(c3cccc4ccccc34)C2=O)cc1	TEAD-YAP inh 57
Cc1ncn(-c2ccc(Nc3ncc4cccc(-c5cnn(C(C)C)c5)c4n3)cc2)n1	TEAD-YAP inh 52
COc1ccc(C2=CC(c3ccccc3F)n3c(nc4ccccc43)N2)cc1 (stereo not given)	TEAD-YAP inh 35
CCNC(=O)C/C(C)=N/NC(=O)COc1cc(C)c(Br)cc1Br	none
COc1ccc(S(=O)(=O)N2CCCCC2)cc1NC(=O)c1cc(C)nc2ccccc12	none
Cc1ccc(NS(=O)(=O)c2ccc3c(c2)CCN3C(=O)CCC(=O)O)cc1C	none
Oc1cccc2ccc(/C=C/c3ccccc3)nc12	TEAD-YAP inh 32
O=C(Nc1sc2c(c1C(=O)O)CCCC2)c1ccc(F)cc1	TEAD-YAP inh 36
O=C(O)/C=C/c1cccc(-c2cnn3c(N4CCC[C@H]4CO)ccnc23)c1	TEAD-YAP inh 50
CC1CCc2nc(NC(=O)c3cc(Cl)sc3Cl)sc2C1 (stereo not given)	none
COCCCNC(=O)c1c(NC(=O)Cc2coc3ccc(C)cc23)sc2c1CCCC2	TEAD-YAP inh 48
COc1ccc(C2CC(=O)C3=C(C2)NC(C)=C(C(=O)OC(C)C)C3c2ccc(F)cc2)cc1OC (stereo not given)	TEAD-YAP inh 42
CCn1c(C)nc2cc(C(=O)NNC(=O)NC3CCCCC3)ccc21	none
Cc1onc(-c2ccccc2Cl)c1C(=O)Nc1ncc([N+](=O)[O-])s1	none
COc1ccc(CCNC(=O)c2csc(Nc3nc4ccccc4n3C)n2)cc1	none
CCCCc1nc2ccccc2c(C(=O)O)c1C	none
O=C(COc1ccccc1Cl)NNC(=O)c1ccc([N+](=O)[O-])cc1Cl	none
COc1ccc(OCC(=O)Nc2ccc(-c3nc4ccc(C)cc4s3)cc2)cc1	TEAD-YAP inh 38.9
CCOc1ccc(-c2cn3c4ccccc4n(CCN(CC)CC)c3n2)cc1	none
CC(=O)OCC1OC(OC(C)(C)C)C(OC(C)=O)C(OC(C)=O)C1OC(C)=O (stereo not given)	none

Bioassay records as filed in PubChem BioAssay.
